PubChem BioAssay
The source made the active and inactive calls.

Legend:
[1] = A549 cell viability effects, profiling panel, calcein-AM fluorescence, 48 h, basal (AID 1162); details: higher = more signal
[2] = adipocyte viability effects, profiling panel, cell-based, 3T3-L1 adipocytes, calcein-AM fluorescence, 48 h, basal (AID 1163); details: 3T3-L1 adipocytes viability, higher = more signal
[3] = HepG2 cell viability effects, profiling panel, calcein-AM fluorescence, 48 h, basal (AID 1164); details: higher = more signal
[4] = MM1S cell viability effects, profiling panel, calcein-AM fluorescence, 48 h, basal (AID 1165); details: higher = more signal;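 also: viability of MM1S multiple myeloma cells under basal unstimulated conditions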
[5] = basal RPMI8226 viability, no added stimulus, profiling panel, cell-based, calcein-AM fluorescence, 48 h, PK04 Diversity Set (AID 1166); details: RPMI8226 myeloma viability, higher = more signal;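 also: cells grown under basal conditions without added stimulus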
[6] = basal HepG2 mitochondrial membrane potential changes, profiling panel, cell-based, JC-1 fluorescence, 24 h, 100 nL compound (AID 1167); details: higher = more signal
[7] = basal 3T3-L1 adipocyte mitochondrial potential changes, profiling panel, cell-based, JC-1 fluorescence, 3T3-L1 adipocytes, 24 h, 100 nL compound (AID 1168); details: JC-1 mitochondrial fluorescence, higher = more signal, called active from +8 up or from −8 down
[8] = basal RPMI8226 mitochondrial membrane potential changes, profiling panel, cell-based, JC-1 fluorescence, 24 h, 100 nL compound (AID 1169); details: RPMI8226 myeloma, JC-1 mitochondrial potential fluorescence, higher = more signal
[9] = basal MM1S mitochondrial membrane potential changes, profiling panel, cell-based, JC-1 fluorescence, 24 h, 100 nL compound (AID 1170); details: higher = more signal
[10] = A549 lung cancer cell viability effects, profiling panel, resazurin fluorescence, 24 h, PK04 Diversity Set (AID 1171); details: higher = more signal, called active from +8 up or from −8 down
Also: test concentration not given here.

SMILES | z-score [1] | z-score [2] | z-score [3] | z-score [4] | z-score [5] | z-score [6] | z-score [7] | z-score [8] | z-score [9] | z-score [10]
CN(C)CCCCNC(=O)[C@H]1C[C@H]2C(=O)N3CCC[C@H]3C(=O)N2[C@H]1c1cccc(OCCO)c1 | -0.893 | -0.0471 | -0.458 | 0.123 | 0.291 | -1.05 | 0.119 (inactive) | 0.712 | 0.0655 | 0.677 (inactive)
CCOC(=O)C1=CC[C@@H](c2ccc(OC)cc2)N(S(=O)(=O)c2ccc(C)cc2)[C@H]1c1ccc(C)cc1 | -0.35 | -1.09 | 0.65 | 0.632 | 0.583 | 2.39 | -0.717 (inactive) | 0.859 | -0.897 | 0.302 (inactive)
CC1=C([C@H](O)CCc2ccccc2)[C@H](CO)n2c(=O)n(-c3ccccc3)c(=O)n2C1 | 0.229 | 0.273 | 0.862 | 0.5 | 0.874 | -0.303 | 0.603 (inactive) | -0.237 | -1.16 | -0.331 (inactive)
CC(C)N1C(=O)c2ccccc2[C@@H](C(=O)NCC(F)(F)F)[C@@H]1c1ccc(CO)cc1 | 0.346 | -1.81 | 0.569 | 0.238 | 0.371 | -0.0214 | -0.516 (inactive) | -0.00189 | 0.0428 | -0.0442 (inactive)
CN(C)CCCC[C@@H]1NC(=O)[C@@H]2C[C@H](C(=O)NCCCCCCNC(=O)CS)[C@H](c3ccc(O)cc3)N2C1=O | -0.121 | -0.145 | 0.548 | -0.0172 | 0.381 | -0.175 | 0.207 (inactive) | -0.223 | -0.136 | 0.579 (inactive)
C=CCN1C(=O)[C@@]2(O[C@@H](CCn3cc([C@H](O)c4ccccc4)nn3)[C@H]([Si](C)(C)c3ccc(OC)cc3)[C@H]2C)c2cc(N3C(=O)c4cccc5cccc3c45)ccc21 | 0.248 | -0.0484 | -1.93 | -1.87 | -4.04 | 0.319 | -0.127 (inactive) | -0.929 | -1.37 | -1.94 (inactive)
COc1ccc(C(=O)Nc2ccc(CN3C(=O)[C@@]4(O[C@@H](CCn5cc(CCO)nn5)[C@H]([Si](C)(C)c5ccc(OC)cc5)[C@H]4C)c4ccccc43)cc2)cc1 | -0.883 | -0.319 | -3.14 | -2.68 | -4.27 | -1.29 | -0.201 (inactive) | -0.913 | -2.22 | -3.31 (inactive)
CCCN1C(=O)[C@@]2(c3ccc([N+](=O)[O-])cc3)CC(=O)N(CC34CC5CC(CC(C5)C3)C4)[C@@H]2c2ccc(CO)cc21 | 0.129 | -0.4 | -0.301 | -0.194 | 0.448 | -0.885 | -0.656 (inactive) | 0.282 | -0.315 | 0.0382 (inactive)
O=C(NC1CC1)[C@@H]1c2ccccc2C(=O)N(Cc2cc(C(F)(F)F)cc(C(F)(F)F)c2)[C@H]1c1ccc(CO)cc1 | 1.68 | 1.61 | 0.289 | 0.538 | -1.32 | 0.693 | -0.439 (inactive) | 0.801 | -0.687 | 0.307 (inactive)
C=C(CCCC)C(=O)CC[C@H](OC(=O)c1ccccc1-c1ccccc1C(=O)O)c1ccc(OCCO)cc1 | -0.107 | 0.251 | -0.549 | -3.19 | -3.37 | 0.236 | -0.245 (inactive) | -0.346 | 0.258 | 0.52 (inactive)
COc1ccc([Si](C)(C)[C@@H]2[C@@H](CC(=O)N3CCC[C@H]3CO)O[C@]3(C(=O)N(Cc4ccc(N5CCOC5=O)cc4)c4ccccc43)[C@H]2C)cc1 | -0.526 | 1.05 | -2.21 | -2.64 | -4.54 | 0.391 | 1.67 (inactive) | -1.07 | -1.75 | -1.77 (inactive)
CC(C)N1C(=O)c2ccccc2[C@](C)(C(=O)NCC(F)(F)F)[C@@H]1c1ccc(CO)cc1 | 0.508 | 1.33 | 1.01 | 0.0226 | 0.177 | 0.686 | -0.0819 (inactive) | 0.261 | 1.38 | 0.87 (inactive)
[N-]=[N+]=Nc1ccccc1[C@@H]1OC(c2ccc(OCCCO)cc2)=N[C@]1(CCS(=O)(=O)c1ccccc1)C(=O)NCC(O)CO (stereo not given in full) | -0.149 | -0.375 | 0.578 | -0.662 | 0.274 | -0.148 | -0.199 (inactive) | -0.0226 | -0.763 | 0.575 (inactive)
COC(=O)[C@@]1(Cc2ccc(F)cc2)[C@H]2c3cc(C(=O)N(C)C)n(CCc4ccc(O)c(O)c4)c3C[C@H]2CN1C(=O)c1ccccc1 | -0.681 | -1.17 | 0.193 | 0.287 | -0.238 | 0.86 | 0.243 (inactive) | -0.672 | -1.95 | -0.238 (inactive)
C=CCNC(=O)[C@@H]1[C@H]2C(=O)O[C@H](c3ccccc3)[C@H](c3ccccc3)N2[C@H](c2ccc(OCCO)cc2)[C@@]12C(=O)Nc1ccc(C#CC3(O)CCCCCC3)cc12 | -0.134 | 1.84 | -1.39 | -1.29 | -2.43 | -1.16 | -0.848 (inactive) | -0.862 | -0.962 | 0.355 (inactive)
[N-]=[N+]=Nc1ccccc1C[C@@]1(C(=O)NCc2ccccc2)N=C(c2ccc(OCCCO)cc2)O[C@@H]1c1ccccc1N=[N+]=[N-] | -1.58 | 1.31 | -0.83 | -3 | -4.36 | 0.728 | -0.182 (inactive) | -1.23 | -0.936 | -0.996 (inactive)
COCCOC(=O)N1C(=O)[C@@]2(c3cc(C#CCNC(N)=O)ccc31)[C@H](C(=O)Nc1nc3ccccc3s1)[C@H]1C(=O)O[C@H](c3ccccc3)[C@H](c3ccccc3)N1[C@@H]2c1ccccc1OCCO | 1.01 | 0.706 | -0.0995 | 0.223 | 0.405 | -2.73 | 2.4 (inactive) | -0.981 | -1.64 | -1.29 (inactive)
COCCOC(=O)N1C(=O)[C@@]2(c3cc(C#CCC(C(=O)OC)C(=O)OC)ccc31)[C@H](C(=O)Nc1nc3ccccc3s1)[C@H]1C(=O)O[C@H](c3ccccc3)[C@H](c3ccccc3)N1[C@@H]2c1ccc(OCCO)cc1 | 0.4 | 0.502 | 0.593 | -0.733 | 0.427 | -3.27 | 1.05 (inactive) | -0.708 | 0.327 | 1.42 (inactive)
CCC(CC)C(O)C1C=CC2C(=O)N(c3ccccc3)C(=O)C2N1Nc1ccccc1F (stereo not given) | 0.21 | 0.561 | 1.09 | 1.38 | 0.523 | 0.387 | -0.147 (inactive) | -0.231 | -0.817 | 0.0513 (inactive)
CC=CC(O)C1C=CC2C(=O)NC(=O)C2N1Nc1ccc(Cl)cc1Cl (stereo not given) | -1.54 | -0.883 | -1.14 | -0.866 | -0.624 | -2.04 | -1.04 (inactive) | 0.501 | -0.446 | -0.458 (inactive)
C=CCC(OC(C)=O)[C@@H]1[C@@H](N(Cc2cc3ccccc3o2)C(=O)Cc2ccc(OC)cc2)c2cc(OCCCO)ccc2N1C(=O)c1ccc2ccccc2n1 (stereo not given in full) | 0.542 | 1.46 | 1.26 | 0.307 | -1.63 | 2.31 | -0.106 (inactive) | -0.617 | 0.576 | -0.719 (inactive)
COc1ccc(C(=O)Nc2cccc(CN3C(=O)[C@]4(O[C@H](CC(=O)N5Cc6ccccc6C[C@H]5CO)[C@@H]([Si](C)(C)c5ccc(OC)cc5)[C@@H]4C)c4ccccc43)c2)cc1 | -0.969 | 1.3 | -1.05 | -0.253 | -2.56 | 0.729 | -0.458 (inactive) | -0.93 | -0.313 | -1.31 (inactive)
Cc1ccccc1C(O)C1C=CC2C(=O)N(c3ccccc3)C(=O)C2N1Nc1ccccc1 (stereo not given) | -0.0545 | -1.17 | 1.8 | 0.928 | -0.645 | -0.978 | -0.703 (inactive) | -0.318 | -0.638 | 0.0292 (inactive)
CN(C)CCCNC(=O)[C@@H]1c2ccccc2C(=O)N(Cc2ccccc2C(F)(F)F)[C@H]1c1ccc(CO)cc1 | 1.42 | 0.747 | 1.13 | 0.353 | 1.09 | 2.98 | -0.343 (inactive) | 0.188 | -0.317 | 1.45 (inactive)
COc1ccc([Si](C)(C)[C@@H]2[C@@H](CC(=O)N3Cc4ccccc4C[C@H]3CO)O[C@]3(C(=O)N(Cc4ccc(N5CCOC5=O)cc4)c4ccccc43)[C@H]2C)cc1 | 0.369 | 0.704 | 0.115 | -1.07 | -0.876 | 0.966 | 1 (inactive) | -1.11 | 0.359 | -0.674 (inactive)
C=CCOC(=O)[C@H]1[C@@H]2C(=O)O[C@@H](c3ccccc3)[C@@H](c3ccccc3)N2[C@@H](c2ccc(OCCOC(=O)[C@@H]3C[C@@H]4C(=O)N[C@@H](CCCC[N+](C)(C)C)C(=O)N4[C@@H]3c3ccc(O)cc3)cc2)[C@]12C(=O)Nc1ccc(I)cc12 | -0.717 | -0.169 | -0.457 | -2.9 | -1.43 | -2 | 0.638 (inactive) | -0.767 | -0.879 | 0.281 (inactive)
CCOC(=O)C[C@H]1[C@H](OC(=O)c2ccccc2-c2ccccc2)[C@@H](NC(=O)c2ccc3ccccc3c2)c2cc(OCCCO)ccc2N1C(=O)Cc1ccc(OC)cc1 | 0.0867 | 0.152 | 0.278 | 0.306 | -0.543 | -0.175 | 0.367 (inactive) | -0.49 | 0.0571 | -0.439 (inactive)
C[C@@H]1ON(c2ccccc2)[C@H](c2ccccc2)[C@H]1C(=O)O | -0.0985 | 0.375 | -0.374 | -0.655 | 0.0402 | -0.246 | -0.212 (inactive) | -0.0601 | -0.599 | -0.236 (inactive)
CN(C)C(=O)[C@]1(Cc2ccccc2)N=C(c2ccc(OCCCO)cc2)O[C@@H]1c1ccccc1CN=[N+]=[N-] | 0.233 | 0.412 | -0.0312 | -0.726 | -1.65 | 0.501 | 0.0148 (inactive) | -1.23 | -0.507 | 0.553 (inactive)
